Drawing on PubChem BioAssay (NCI), this text covers growth inhibition for 9 compounds.

The panel holds about 79,000 compounds, 15% with a hit somewhere; the sample as a whole holds those more often. Values without a mark were called inactive. Calls of active or inactive are those of the source. Rule as the data show it: active = growth inhibition above about 70%; inactive = the rest.

The nature of assay [1]: NCI Yeast Anticancer Drug Screen. Data for the rad50 strain (AID 155).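 Also: 0% = growth of vehicle-only cultures of the same strain.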 The settings on record: S. cerevisiae rad50 strain growth inhibition, active compounds read high. In short, it runs like this:
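Inhibition values express reduced yeast growth in compound-treated cultures relative to vehicle-treated controls.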

A short description of assay [2]: NCI Yeast Anticancer Drug Screen. Data for the mec2-1 strain (AID 157). The conditions noted are these: S. cerevisiae mec2-1 strain, active compounds read high. In short, it runs like this:
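Readout is yeast growth inhibition, normalised to vehicle-treated controls, in the mec2-1 strain exposed to compound.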

Assay [3] in a line: NCI Yeast Anticancer Drug Screen. Data for the sgs1 mgt1 strain (AID 161).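 Also: 0% = growth of cultures given vehicle only.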 The conditions noted are these: S. cerevisiae sgs1 mgt1 strain, active compounds read high. The gist of the method:
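Growth of a repair-deficient yeast mutant was monitored after compound treatment and expressed as inhibition relative to vehicle-treated cultures.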

Assay [4] in a line: NCI Yeast Anticancer Drug Screen. Data for the cln2 rad14 strain (AID 165).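 Also: 0% = growth equal to vehicle treated cultures.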 The settings on record: S. cerevisiae cln2 rad14 strain, active compounds read high. In short, it runs like this:
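Relative to vehicle controls, growth inhibition of compound-treated cln2 rad14 yeast was recorded.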

Assay [5] in a line: NCI Yeast Anticancer Drug Screen. Data for the bub3 strain (AID 167). The conditions noted are these: S. cerevisiae bub3 mutant strain, active compounds read high. The gist of the method:
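Steps: expose the mutant yeast strain to compound; grow alongside vehicle-treated cultures; measure growth; express inhibition against the vehicle cultures.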

A short description of assay [6]: NCI Yeast Anticancer Drug Screen. Data for the mlh1 rad18 strain (AID 175). The settings on record: S. cerevisiae mlh1 rad18 strain growth inhibition, active compounds read high. In short, it runs like this:
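Test agents were incubated with a yeast strain of defined genotype (DNA damage repair defect). Inhibition of growth was derived by comparison with vehicle-exposed cultures.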

Setting [7] is: at 5.0 µM (retest, dose inferred, filed as 0.5).
[8] abbreviates: at 50.0 µM (retest, dose inferred, filed as 5.0).

In the case of `Cc1ccccc1N1C(=O)C(=O)c2cccc(C)c21`, the growth inhibition in assay [1] (setting [7]) was 2%; in assay [1] (setting [8]) it was 98% (active); in assay [1] (at 50.0 µM), 99.2% (active); in assay [2] (setting [7]), 0%; in assay [2] (setting [8]) it was 99% (active); in assay [2] (at 50.0 µM), 99.5% (active). In addition, the growth inhibition is 1% in assay [3] (setting [7]); 99% (active) in assay [3] (setting [8]); 99.7% (active) in assay [3] (at 50.0 µM); 1% in assay [4] (setting [7]); 98% (active) in assay [4] (setting [8]); 97% (active) in assay [4] (at 50.0 µM). For the same compound, the growth inhibition in assay [5] (setting [7]) was 2%; in assay [5] (setting [8]), 99% (active); in assay [5] (at 50.0 µM), 99.8% (active); in assay [6] (setting [7]), 0%; in assay [6] (setting [8]) it was 99% (active); in assay [6] (at 50.0 µM) it was 83.1% (active).
`c1ccc(C(c2ccccc2)c2ccc3ccccc3n2)cc1`: the growth inhibition was -3% in assay [1] (setting [7]); 91% (active) in assay [1] (setting [8]); 18.1% in assay [1] (at 50.0 µM); -2% in assay [2] (setting [7]); 71% (active) in assay [2] (setting [8]); 40.8% in assay [2] (at 50.0 µM). The growth inhibition in assay [3] (setting [7]) was -4%; in assay [3] (setting [8]), 92% (active); in assay [3] (at 50.0 µM), 67.8%; in assay [4] (setting [7]), 2%; in assay [4] (setting [8]), 45%; in assay [4] (at 50.0 µM), -15.3%. Further, the growth inhibition in assay [5] (setting [7]) was 23%; in assay [5] (setting [8]), 58%; in assay [5] (at 50.0 µM), 61.4%; in assay [6] (setting [7]), -3%; in assay [6] (setting [8]) it was 80% (active); in assay [6] (at 50.0 µM) it was 37.5%.
On to `C#CCN1CCN(C(=S)N/N=C(\C)c2ccccn2)CC1`, for which the growth inhibition in assay [1] (setting [7]) is 22%; in assay [1] (setting [8]), 99% (active); in assay [1] (at 50.0 µM), 99.5% (active); in assay [2] (setting [7]) it was 19%; in assay [2] (setting [8]), 100% (active); in assay [2] (at 50.0 µM) it was 99.7% (active). Moreover, the growth inhibition in assay [3] (setting [7]) is 20%; in assay [3] (setting [8]), 100% (active); in assay [3] (at 50.0 µM), 99.5% (active); in assay [4] (setting [7]), 21%; in assay [4] (setting [8]), 99% (active); in assay [4] (at 50.0 µM) it was 99.4% (active). The growth inhibition was 14% in assay [5] (setting [7]); 99% (active) in assay [5] (setting [8]); 99.3% (active) in assay [5] (at 50.0 µM); 52% in assay [6] (setting [7]); 100% (active) in assay [6] (setting [8]); 99.3% (active) in assay [6] (at 50.0 µM).
Regarding `Cc1occc1C(=S)Nc1ccc(Cl)c(C(=O)OCC(F)(F)F)c1`, the growth inhibition in assay [1] (setting [7]) is 23%; in assay [1] (setting [8]) it was 92% (active); in assay [1] (at 50.0 µM), 92.2% (active); in assay [2] (setting [7]), 21%; in assay [2] (setting [8]) it was 93% (active); in assay [2] (at 50.0 µM), 92.8% (active). The growth inhibition in assay [3] (setting [7]) was 26%; in assay [3] (setting [8]), 96% (active); in assay [3] (at 50.0 µM), 90.8% (active); in assay [4] (setting [7]) it was 21%; in assay [4] (setting [8]), 97% (active); in assay [4] (at 50.0 µM), 88.5% (active). Besides, the growth inhibition was 29% in assay [5] (setting [7]); 99% (active) in assay [5] (setting [8]); 91.2% (active) in assay [5] (at 50.0 µM); 27% in assay [6] (setting [7]); 96% (active) in assay [6] (setting [8]); 86.8% (active) in assay [6] (at 50.0 µM).
Regarding `N=C(N)c1ccc(SCCCCCSc2ccc(C(=N)N)cc2)cc1`, the growth inhibition was 21% in assay [1] (setting [7]); 56% in assay [1] (setting [8]); 57.2% in assay [1] (at 50.0 µM); 17% in assay [2] (setting [7]); 61% in assay [2] (setting [8]); 74% (active) in assay [2] (at 50.0 µM). For the same compound, the growth inhibition in assay [3] (setting [7]) was 24%; in assay [3] (setting [8]), 86% (active); in assay [3] (at 50.0 µM) it was 76% (active); in assay [4] (setting [7]), 22%; in assay [4] (setting [8]) it was 57%; in assay [4] (at 50.0 µM) it was 44.6%. Further, the growth inhibition in assay [5] (setting [7]) was 23%; in assay [5] (setting [8]), 83% (active); in assay [5] (at 50.0 µM), 63.4%; in assay [6] (setting [7]) it was 25%; in assay [6] (setting [8]), 87% (active); in assay [6] (at 50.0 µM) it was 72.3% (active).
In the case of `CCCCCCCCCCCCCCCC[N+](C)(C)C(C)c1ccc(OC)cc1` (configuration not stated), the growth inhibition is 98% (active) in assay [1] (setting [7]); 98% (active) in assay [1] (setting [8]); 90.6% (active) in assay [1] (at 50.0 µM); 98% (active) in assay [2] (setting [7]); 98% (active) in assay [2] (setting [8]); 90.2% (active) in assay [2] (at 50.0 µM). The growth inhibition is 98% (active) in assay [3] (setting [7]); 99% (active) in assay [3] (setting [8]); 90% (active) in assay [3] (at 50.0 µM); 98% (active) in assay [4] (setting [7]); 99% (active) in assay [4] (setting [8]); 85.8% (active) in assay [4] (at 50.0 µM). In addition, the growth inhibition in assay [5] (setting [7]) is 98% (active); in assay [5] (setting [8]), 98% (active); in assay [5] (at 50.0 µM) it was 92.3% (active); in assay [6] (setting [7]), 98% (active); in assay [6] (setting [8]) it was 97% (active); in assay [6] (at 50.0 µM), 91.8% (active).
`O=C(Nc1ccc(Cl)cc1)c1cccc([N+](=O)[O-])c1O`: the growth inhibition in assay [1] (setting [7]) is 9%; in assay [1] (setting [8]), 13%; in assay [1] (at 50.0 µM), 32.8%; in assay [2] (setting [7]), 5%; in assay [2] (setting [8]), 11%; in assay [2] (at 50.0 µM), -8.45%. For the same compound, the growth inhibition in assay [3] (setting [7]) was 8%; in assay [3] (setting [8]) it was 11%; in assay [3] (at 50.0 µM), 70.8% (active); in assay [4] (setting [7]), -3%; in assay [4] (setting [8]), 34%; in assay [4] (at 50.0 µM), -22%. For the same compound, the growth inhibition is 6% in assay [5] (setting [7]); 10% in assay [5] (setting [8]); -5% in assay [5] (at 50.0 µM); 7% in assay [6] (setting [7]); 16% in assay [6] (setting [8]); 11.2% in assay [6] (at 50.0 µM).
For `CN(C)[C@@H]1C(=O)C(C(=O)NCNc2nc3n[nH]nc3c(=O)[nH]2)=C(O)[C@@]2(O)C(=O)C3=C(O)c4c(O)cccc4[C@@](C)(O)[C@H]3C[C@@H]12`, the growth inhibition was -1% in assay [1] (setting [7]); 9% in assay [1] (setting [8]); -5.65% in assay [1] (at 50.0 µM); -4% in assay [2] (setting [7]); 6% in assay [2] (setting [8]); 11.2% in assay [2] (at 50.0 µM). The growth inhibition in assay [3] (setting [7]) was -7%; in assay [3] (setting [8]) it was 3%; in assay [3] (at 50.0 µM), -7%; in assay [4] (setting [7]), 1%; in assay [4] (setting [8]), -8%; in assay [4] (at 50.0 µM), 11.6%. Besides, the growth inhibition in assay [5] (setting [7]) is 7%; in assay [5] (setting [8]) it was 14%; in assay [5] (at 50.0 µM), -10.6%; in assay [6] (setting [7]), 1%; in assay [6] (setting [8]), 4%; in assay [6] (at 50.0 µM), -4.9%.
Turning to `O=C(Nc1ccccc1)c1cccc2ccccc12`, the growth inhibition in assay [1] (setting [7]) is 2%; in assay [1] (setting [8]), -8%; in assay [1] (at 50.0 µM), 67.7%; in assay [2] (setting [7]), 4%; in assay [2] (setting [8]) it was -1%; in assay [2] (at 50.0 µM), 48%. For the same compound, the growth inhibition in assay [3] (setting [7]) was 6%; in assay [3] (setting [8]), -4%; in assay [3] (at 50.0 µM) it was 55.1%; in assay [4] (setting [7]), 1%; in assay [4] (setting [8]), -6%; in assay [4] (at 50.0 µM), 24.1%. Further, the growth inhibition is -18% in assay [5] (setting [7]); 0% in assay [5] (setting [8]); 51% in assay [5] (at 50.0 µM); -15% in assay [6] (setting [7]); 7% in assay [6] (setting [8]); 70.8% (active) in assay [6] (at 50.0 µM).
